Screening results: PubChem BioAssay, Sanford-Burnham Center for Chemical Genomics
Sampled rows, rich in hits. Any-hit rate of the full collection: about 1.1%.
NPR1 activator: GC-A (human) enzyme activation | P16066 | HEK293 GC-A cells, cGMP TR-FRET, EC30 ANP; 0% at EC30 ANP, 100% saturating ANP | activation, % at 10 µM | hit rate 0.14% among 370,000 | AID 1671463; in the data active = activation above about 40%
GC-B act: GC-B (human) receptor activation. P20594. HEK293-GC-B cells, CNP EC30, cGMP TR-FRET; 0% at EC30 CNP, 100% saturating CNP. activation, % at 10 µM. hit rate 0.11% among 370,000;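 active = activation at 10 µM reaching about 35% in either raw or pattern-adjusted values, limit read from the data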
Target sequence (P20594 whole entry, looked up): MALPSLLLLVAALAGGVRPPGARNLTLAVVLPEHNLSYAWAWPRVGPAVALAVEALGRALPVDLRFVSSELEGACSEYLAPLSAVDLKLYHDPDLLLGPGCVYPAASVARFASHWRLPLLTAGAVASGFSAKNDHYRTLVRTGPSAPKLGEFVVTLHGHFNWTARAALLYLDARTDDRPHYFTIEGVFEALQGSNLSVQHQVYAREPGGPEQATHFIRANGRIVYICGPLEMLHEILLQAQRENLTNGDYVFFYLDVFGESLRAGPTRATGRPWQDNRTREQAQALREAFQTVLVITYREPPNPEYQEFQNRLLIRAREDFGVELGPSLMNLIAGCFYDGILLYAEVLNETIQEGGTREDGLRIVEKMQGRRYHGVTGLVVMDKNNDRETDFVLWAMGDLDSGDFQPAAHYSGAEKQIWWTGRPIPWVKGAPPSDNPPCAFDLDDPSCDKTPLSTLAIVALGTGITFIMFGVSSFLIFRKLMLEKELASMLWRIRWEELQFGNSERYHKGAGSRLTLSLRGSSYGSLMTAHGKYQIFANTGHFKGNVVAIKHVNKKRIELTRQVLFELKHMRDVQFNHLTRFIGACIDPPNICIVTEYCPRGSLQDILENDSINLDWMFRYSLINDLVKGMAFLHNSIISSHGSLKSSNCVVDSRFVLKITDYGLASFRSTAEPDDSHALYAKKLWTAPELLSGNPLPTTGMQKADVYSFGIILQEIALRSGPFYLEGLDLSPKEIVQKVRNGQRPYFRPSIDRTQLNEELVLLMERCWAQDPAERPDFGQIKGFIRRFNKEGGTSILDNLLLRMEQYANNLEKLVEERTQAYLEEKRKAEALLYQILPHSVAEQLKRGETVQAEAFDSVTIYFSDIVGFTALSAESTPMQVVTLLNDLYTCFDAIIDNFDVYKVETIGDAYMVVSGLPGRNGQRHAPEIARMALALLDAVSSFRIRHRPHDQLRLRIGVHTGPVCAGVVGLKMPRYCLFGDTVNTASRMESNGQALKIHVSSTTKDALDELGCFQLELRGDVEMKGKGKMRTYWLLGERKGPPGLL
FAS-TE inh: blocks the thioesterase domain of human fatty acid synthase; P49327; AID 602261; recombinant FAS-TE, OMFH fluorogenic substrate, fluorescence endpoint; inhibition, % at 15 µM; hit rate 0.67% among 360,000;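 active = compounds whose normalised, plate-corrected inhibition of enzyme fluorescence in the single-dose primary screen is 50% or more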
aDG glyco up: alpha-DG glycosylation activation. activation, % at 10 µM. hit rate 0.22% among 360,000. Pro5-aDG cells, alpha-DG glycosylation AlphaScreen (IIH6); 0% Pro5, 100% B10-LARGE cell signal. AID 624168;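 active = activation of at least 8% versus controls, or a plate z-score of at least 8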;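 note: Pro5 are CHO cells carrying HIG-tagged alpha-DG that lacks glycosylation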
A number is an active result; . = inactive; / = not tested or not shown.

SMILES	NPR1 activator	GC-B act	FAS-TE inh	aDG glyco up
Clc1nc(CN2CCOCC2)nc2sc3c(c12)CCC3	.	.	.	.
O=C(NC1CCCCN(Cc2ccc(Cl)cc2)C1=O)c1c(F)cccc1F (stereo not drawn)	.	.	/	/
CCCCn1cnc2c(=S)nc(N)[nH]c21	79	80	.	.
Cc1cc2c(s1)c1cnn(Cc3cc(F)c(F)cc3F)c(=O)c1n2C	.	.	/	/
CC(Nc1ncnc2sccc12)c1ccccc1 (stereo not drawn)	.	.	.	2.2
CC(C)Oc1ccc(Oc2ccc(C#C[C@H](C)N3C(=O)c4ccccc4C3=O)cc2)cn1	.	.	/	/
COc1ccc(-n2c(SCC(=O)NCC3CCCO3)nnc2-c2ccncc2)cc1 (stereo not drawn)	.	.	/	/
Cc1ccc(NC(=O)c2cc(S(=O)(=O)N3CCCCC3)ccc2N2CCOCC2)cc1S(=O)(=O)N(C)C	.	.	.	.
COc1ccc(OC)c(C(=O)c2coc3ccc(O)c(CN(C)C)c23)c1	.	.	.	.
OC(COc1ccc2cc(Br)ccc2c1)CN1CCCC1 (stereo not drawn)	.	.	.	4.7
CC(C)COc1ccc(C(=O)OCC(=O)NCc2cccs2)cc1	.	.	.	.
O=C1NC(Cc2ccc(O)cc2)c2nc3cc(F)c(F)cc3c(=O)n2-c2cc3ccccc3cc21 (stereo not drawn)	.	38	.	.
COc1ccc(-n2c(SCC(=O)Nc3cc(C)on3)nc3c([nH]c4ccccc43)c2=O)cc1OC	72	.	.	.
Cc1[nH]nc(-c2ccc(O)c(C)c2O)c1Oc1ccccc1	79	.	.	.
O=C(Nc1ccc(Oc2ccccc2)cc1)C1CCN(c2nnc(-n3cccc3)s2)CC1	.	.	/	/
Cc1ccc2sc(NC(=O)CN3C(=O)CCC3=O)nc2c1C	50	.	.	.
COC(=O)c1ccc(CSc2ccc3nnc(-c4ccc(F)cc4)n3n2)o1	.	.	.	.
O=C(N/N=C/c1ccc([N+](=O)[O-])s1)c1ccncc1	/	/	.	12
COC(=O)[C@]12C[C@H](CC(=O)NCc3cccs3)C(=O)N(Cc3cccc4ccccc34)C1=C[C@H](C(C)(C)C)O[C@@H]2C	.	.	/	/
O=S(=O)(Nc1ccc(O)c2ccccc12)c1cccs1	.	.	.	2.7
CCOC(=O)CS(=O)(=O)c1nc(-c2ccccc2)cc(C(F)(F)F)n1	54	.	.	.
O=C(Cn1ncc2c3ccccc3n(Cc3ccccc3F)c2c1=O)N1CCN(c2ccccn2)CC1	.	41	.	.
CCN1C(=O)[C@H]2[C@@H](c3ccc(-c4cccc(Cl)c4)cc3)N[C@@](Cc3ccccc3)(C(=O)OC)[C@H]2C1=O	.	.	.	.
C=CCn1c(=O)c2c(C)c(C)sc2n2c(Nc3ccc(OC)cc3)nnc12	.	39	.	.
Cc1ccc(C(=O)N/N=C\c2ccc([N+](=O)[O-])s2)cn1	.	.	.	.
SMILES	NPR1 activator	GC-B act	FAS-TE inh	aDG glyco up
Cc1cc(C)n(-c2nc(NCCN(C)C)c3c4c(sc3n2)CCCC4)n1	.	.	.	.
Cc1[nH]nc(-c2ccc(OCc3cnn(-c4ccccc4)c3)c(C)c2O)c1Oc1ccccc1	.	.	.	.
CC(=O)OCCN1C(=O)c2ccc(-c3nc4ccccc4c(=O)o3)cc2C1=O	47	.	.	.
CCOC(=O)c1cnc(-n2cc(C)cn2)nc1NCc1ccc2c(c1)OCO2	.	45	.	.
CC(=O)N1CCN(c2ccc(N3CCN(Cc4ccccc4)[C@@H](C)C3)c(C)c2)[C@@H](C)C1	.	.	/	/
CCN(CC)S(=O)(=O)c1ccc(N2CCOCC2)c(NC(=O)c2ccc3c(c2)OCCO3)c1	.	.	.	.
N#CCCN1CCN(C(=S)c2ccc(-c3cc(Cl)ccc3Cl)o2)CC1	.	97	.	.
O=S(=O)(c1ccc(F)cc1)N1CCCc2nc(-c3ccc(F)cc3)ccc21	.	.	/	/
CCCn1cnc2c(=S)nc(N)[nH]c21	43	44	.	.
CCOc1ccc(S(=O)(=O)N(CCO)CCO)cc1-c1nc2c(C(C)(C)C)nn(C)c2c(=O)[nH]1	58	63	.	.
Cc1cccc(C)c1NC(=O)Cn1nnc(-c2ccncc2)n1	.	.	/	/
Cc1cccc(OCc2nnc(SCC(=O)OC3CCCCC3)o2)c1	60	.	.	.
Cc1ccc(S(=O)(=O)N(C)C)cc1NC(=O)COC(=O)Cc1ccc(Br)cc1	.	.	.	.
CCN(C(=O)[C@@H](C)[C@@H](O)c1ccc(C(C)=O)cc1)c1ccccc1	.	.	/	/
O=C(CC(=O)c1ccccc1)Nc1cc([N+](=O)[O-])ccc1Cl	.	.	.	.
O=C(COc1ncnc2cc([N+](=O)[O-])ccc12)NCCc1ccc(Cl)cc1	.	.	.	.
CC(=O)Nc1ccc(C(=O)OCC(=O)NCc2cccs2)cc1	.	68	.	.
O=C(CSc1nnc(-c2cccnc2)n1C1CCCCC1)NC1CCCCCC1	.	.	/	/
O=C(CCSCc1ccccc1F)N1CCN(c2ccccn2)CC1	.	.	.	.
CC(=O)N1C[C@@H](CO)[C@@H](N(C)C(=O)/C=C/c2ccccc2)C[C@H]1c1ccccc1	.	.	/	/
CCCOc1ccc(/C=c2\sc3ncnn3c2=O)cc1	69	.	.	.
Cc1ccc(NC(=O)c2cc(S(=O)(=O)N(C)C)ccc2N2CCCC2)cc1S(=O)(=O)N(C)C	.	38	.	.
CC(=O)N(c1ccccc1)c1nc(/C=C/C(=O)O)cs1	.	.	.	.
CCCCNc1c(-c2ccc(SC(C)CC)c(OC)c2)nc2ccc(Cl)cn12 (stereo not drawn)	40	.	.	.
O=C(O)c1cccc2cccc(-c3c4ccc(=O)c(O)c-4oc4c(O)c(O)ccc34)c12	.	48	.	.
SMILES	NPR1 activator	GC-B act	FAS-TE inh	aDG glyco up
COc1ccc(S[C@]2(C(=O)N3CCN(c4ncccn4)CC3)CC(=O)N(S(=O)(=O)c3ccc(F)cc3)[C@@H]2c2ccc(OC)cc2)cc1	.	.	/	/
COC(=O)[C@]12C[C@H](CC(=O)NCCCCc3ccccc3)C(=O)N(CCC3=CCCCC3)C1=C[C@H](C(C)C)O[C@@H]2C1CC1	.	.	/	/
CC(C)n1cc(/C=C(\C#N)S(=O)(=O)c2ccccc2)c2ccccc21	.	51	.	.
CN1CCc2c(sc(NC(=O)c3ccc4ccccc4c3)c2C(N)=O)C1	/	/	.	19
O=C(NCc1ccc(Cl)cc1)C1C2C=CC3(CN(Cc4ccccc4)C(=O)C13)O2 (stereo not drawn)	.	.	/	/
COc1ccc(-c2nc3ccccc3n2Cc2ccc(C)cc2)cc1	63	48	.	.
